This passage reports Potency results from PubChem BioAssay (Tox21).

Assay [1] can be described thus: qHTS RealTime-Glo MT Cell Viability Assay in HEK293 cells - 0 hour (AID 1224880). Also: top concentration of the series differs between compounds; nearly all actives have a fitted effect of over 45% in size. In short, it runs like this: (§1)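 Tox21 screen in HEK293 using RealTime-Glo MT chemistry, with cells and reagent co-dispensed. Luminescence proportional to viable cell number was captured at intervals during 40 h compound exposure at 37 C.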
The nature of assay [2]: A CellTox Green Cytotoxicity Assay to monitor cytotoxicity in HEK293 cells - 32 hour (AID 1224881). Also: nearly all actives have a fitted effect of over 40% in size. Summed up:
(§2)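 Seeding of HEK293 cells together with cytotoxicity dye preceded a 5 h incubation at 37 C/5% CO2. Test compounds in DMSO were then added and fluorescence monitored across 40 h.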

Assay [3] can be described thus: A CellTox Green Cytotoxicity Assay to monitor cytotoxicity in HepG2 cells - 0 hour (AID 1224882). Also: nearly all actives have a fitted effect of over 35% in size. Also: potency is read from the fitted curve at half-maximal effect. In short, it runs like this:
(§3)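 Nonlytic assay: viable cells exclude the dye, so fluorescence scales with cell death. HepG2 at 600 cells/well, compounds added after 5 h, signal read across 40 h.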

Assay [4] is described as follows: qHTS RealTime-Glo MT Cell Viability Assay in HEK293 cells - 24 hour (AID 1224886). Also: nearly all actives have a fitted effect of over 50% in size. Also: potency is read from the fitted curve at half-maximal effect. Summed up:
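HEK293 cells seeded with NanoLuc/prosubstrate reagent, rested 5 h at 37 C, then dosed and kept at 37 C up to 40 h. Nonlytic real-time luminescence from viable cells read at 0, 8, 16, 24, 32 and 40 h.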

Assay [5] is described as follows: qHTS RealTime-Glo MT Cell Viability Assay in HEK293 cells - 8 hour (AID 1224887). Also: nearly all actives have a fitted effect of over 50% in size. Also: potency is read from the fitted curve at half-maximal effect. Summed up: as §1
The nature of assay [6]: A CellTox Green Cytotoxicity Assay to monitor cytotoxicity in HEK293 cells - 16 hour (AID 1224888). Also: nearly all actives have a fitted effect of over 35% in size. Also: potency is read from the fitted curve at half-maximal effect. In short, it runs like this:
as §2

Assay [7] can be described thus: qHTS RealTime-Glo MT Cell Viability Assay in HepG2 cells - 0 hour (AID 1224889). Also: nearly all actives have a fitted effect of over 50% in size. In short, it runs like this:
(§4)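 HepG2 cells (600/well) were dispensed with RealTime-Glo reagents, incubated 5 h at 37 °C, then treated with compounds in DMSO for up to 40 h. Nonlytic NanoLuc luminescence reflecting viable cells was read at each stated time point.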

The nature of assay [8]: A CellTox Green Cytotoxicity Assay to monitor cytotoxicity in HepG2 cells - 8 hour (AID 1224890). Also: nearly all actives have a fitted effect of over 45% in size. Also: potency is read from the fitted curve at half-maximal effect. Summed up: as §3
The nature of assay [9]: qHTS assay to identify small molecule antagonists of the estrogen receptor alpha (ER-alpha) signaling pathway using the BG1 cell line in the presence of 0.1 nM 17-beta-estradiol - cell viability counter screen (AID 1259241). Also: nearly all actives have a fitted effect of over 40% in size. Also: potency is read from the fitted curve at half-maximal effect. In short, it runs like this:
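Estradiol-stimulated (0.1 nM) VM7Luc4E2 cells exposed to compounds 22 hr; viability measured by fluorescence of cleaved CellTiter-Fluor substrate after 30 min.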

The nature of assay [10]: qHTS assay to identify small molecule antagonists of the androgen receptor (AR) signaling pathway using the MDA cell line in the presence of 0.5 nM R1881 - cell viability counter screen (AID 1259242). Also: nearly all actives have a fitted effect of over 45% in size. Also: potency is read from the fitted curve at half-maximal effect. Summed up: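 R1881 at 0.5 nM final stimulated MDA-kb2 cells during 16 hr compound treatment at 37C. Cytotoxicity read: CellTiter-Fluor fluorescence after 30 min.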
Assay [11] concerns the target Estrogen receptor (Homo sapiens) (UniProt P03372). The assay can be described thus: qHTS assay to identify small molecule antagonists of the estrogen receptor alpha (ER-alpha) signaling pathway using the BG1 cell line in the presence of 0.1 nM 17-beta-estradiol (AID 1259244). Also: nearly all actives have a fitted effect of over 50% in size. Also: potency is read from the fitted curve at half-maximal effect. Summed up:
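VM7Luc4E2; 4xERE-luciferase; 0.1 nM E2 final; 22 h co-incubation, 37C; ONE-Glo luminescence after 30 min at room temperature.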

Assay [12] in a line: qHTS assay to identify small molecule HDAC inhibitors (AID 1259364).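 Also: wild-type HCT-116 cells with endogenous class I/II HDAC activity; top concentration of the series differs between compounds; nearly all actives have a fitted effect of over 45% in size.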 Summed up:
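Relative class I and II HDAC activity is taken from the luminogenic signal in HCT-116 cells, with compound exposure 2 hr and reagent development 30 min at room temperature.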

Assay [13] in a line: qHTS assay to identify small molecule HDAC inhibitors - cell viability counter screen (AID 1259365). In short, it runs like this:
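After overnight seeding at 1,500 cells per well, wild-type HCT-116 cultures took up compounds in DMSO for 2hr at 37 C. Viable cell content came from luminescence with CellTiter-Glo.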

Assay [14] can be described thus: qHTS assay to identify small molecule agonists of the sonic hedgehog signaling (Shh) pathway - cell viability counter screen (AID 1259366). Also: nearly all actives have a fitted effect of over 50% in size. Also: potency is read from the fitted curve at half-maximal effect. In short, it runs like this:
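Same-well cytotoxicity read. Gli1-Luc reporter 3T3 cells; compounds 24hr, 37C/5% CO2; CellTiter-Fluor fluorescence.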

Assay [15] is described as follows: A CellTox Green Cytotoxicity Assay to monitor cytotoxicity in HepG2 cells - 32 hour (AID 1224883). Also: nearly all actives have a fitted effect of over 50% in size. Also: potency is read from the fitted curve at half-maximal effect. In short, it runs like this:
as §3

Assay [16] is described as follows: A CellTox Green Cytotoxicity Assay to monitor cytotoxicity in HEK293 cells - 8 hour (AID 1224884). Also: nearly all actives have a fitted effect of over 35% in size. Also: potency is read from the fitted curve at half-maximal effect. Summed up:
as §2

Assay [17] in a line: qHTS RealTime-Glo MT Cell Viability Assay in HepG2 cells - 16 hour (AID 1224885). Also: nearly all actives have a fitted effect of over 50% in size. In short, it runs like this: as §4
Assay [18] concerns the target Androgen receptor (Homo sapiens) (UniProt P10275). The assay can be described thus: qHTS assay to identify small molecule antagonists of the androgen receptor (AR) signaling pathway using the MDA cell line in the presence of 0.5 nM R1881 (AID 1259243). Also: nearly all actives have a fitted effect of over 50% in size. In short, it runs like this: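 We exposed MDA-kb2 cells to compounds under 0.5 nM R1881 stimulation for 16 hr at 37C and quantified MMTV-driven luciferase by luminescence.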

Assay [19] is described as follows: qHTS assay to identify small molecule antagonists of the sonic hedgehog signaling (Shh) pathway - cell viability counter screen (AID 1259367). Also: nearly all actives have a fitted effect of over 55% in size. Also: potency is read from the fitted curve at half-maximal effect. Summed up:
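NIH/3T3-derived Gli1-Luc reporter cells (2,000 per well) rested 4 hr at 37 C, then received DMSO compounds plus conditioned medium. After 23 hr of treatment, CellTiter-Fluor was added for 1 hr at 37C and fluorescence read.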

Assay [20] in a line: qHTS assay to identify small molecule phospholipidosis (PLD) inducers (AID 1259344; active = well fitted curve in the direction sought with a large enough effect; an effect the other way counts as inactive or inconclusive). Summed up:
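HepG2 cells on collagen I, attached 4 h at 37 C, were co-treated with compound and LipidTOX Red dye for 24 h at 37 C, then fixed with paraformaldehyde plus Hoechst 33342 and imaged by high-content microscopy for phospholipid accumulation.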

Molecules are shown by their SMILES. Records with an inconclusive call do not appear. Activity calls are given as the source filed them. Unless noted, calls follow the shape of the dose curve; as a rule, active = well fitted curve in the direction sought with a large enough effect in the repeat runs; inconclusive = weak or mixed curves; inactive = no such curve, though single readings can be large; an effect the other way counts as inactive or inconclusive.

Chain of Estrogen receptor (Homo sapiens) (P03372 whole entry, looked up): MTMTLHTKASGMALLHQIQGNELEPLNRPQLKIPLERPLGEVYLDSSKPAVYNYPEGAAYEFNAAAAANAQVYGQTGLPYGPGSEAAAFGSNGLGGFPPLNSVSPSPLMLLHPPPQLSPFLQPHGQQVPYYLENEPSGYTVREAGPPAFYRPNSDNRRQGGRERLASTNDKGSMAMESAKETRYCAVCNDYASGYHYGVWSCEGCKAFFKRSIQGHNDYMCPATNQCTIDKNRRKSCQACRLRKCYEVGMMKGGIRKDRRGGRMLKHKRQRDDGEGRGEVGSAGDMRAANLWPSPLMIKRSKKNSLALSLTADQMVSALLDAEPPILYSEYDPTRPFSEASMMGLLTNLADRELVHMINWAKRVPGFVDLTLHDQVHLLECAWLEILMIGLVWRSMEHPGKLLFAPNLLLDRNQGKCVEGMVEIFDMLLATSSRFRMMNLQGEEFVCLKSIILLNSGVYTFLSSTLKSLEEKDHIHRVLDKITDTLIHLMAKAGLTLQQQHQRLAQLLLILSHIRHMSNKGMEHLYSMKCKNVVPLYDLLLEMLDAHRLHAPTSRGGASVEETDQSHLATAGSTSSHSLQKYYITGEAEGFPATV
Chain of Androgen receptor (Homo sapiens) (P10275 whole entry, looked up): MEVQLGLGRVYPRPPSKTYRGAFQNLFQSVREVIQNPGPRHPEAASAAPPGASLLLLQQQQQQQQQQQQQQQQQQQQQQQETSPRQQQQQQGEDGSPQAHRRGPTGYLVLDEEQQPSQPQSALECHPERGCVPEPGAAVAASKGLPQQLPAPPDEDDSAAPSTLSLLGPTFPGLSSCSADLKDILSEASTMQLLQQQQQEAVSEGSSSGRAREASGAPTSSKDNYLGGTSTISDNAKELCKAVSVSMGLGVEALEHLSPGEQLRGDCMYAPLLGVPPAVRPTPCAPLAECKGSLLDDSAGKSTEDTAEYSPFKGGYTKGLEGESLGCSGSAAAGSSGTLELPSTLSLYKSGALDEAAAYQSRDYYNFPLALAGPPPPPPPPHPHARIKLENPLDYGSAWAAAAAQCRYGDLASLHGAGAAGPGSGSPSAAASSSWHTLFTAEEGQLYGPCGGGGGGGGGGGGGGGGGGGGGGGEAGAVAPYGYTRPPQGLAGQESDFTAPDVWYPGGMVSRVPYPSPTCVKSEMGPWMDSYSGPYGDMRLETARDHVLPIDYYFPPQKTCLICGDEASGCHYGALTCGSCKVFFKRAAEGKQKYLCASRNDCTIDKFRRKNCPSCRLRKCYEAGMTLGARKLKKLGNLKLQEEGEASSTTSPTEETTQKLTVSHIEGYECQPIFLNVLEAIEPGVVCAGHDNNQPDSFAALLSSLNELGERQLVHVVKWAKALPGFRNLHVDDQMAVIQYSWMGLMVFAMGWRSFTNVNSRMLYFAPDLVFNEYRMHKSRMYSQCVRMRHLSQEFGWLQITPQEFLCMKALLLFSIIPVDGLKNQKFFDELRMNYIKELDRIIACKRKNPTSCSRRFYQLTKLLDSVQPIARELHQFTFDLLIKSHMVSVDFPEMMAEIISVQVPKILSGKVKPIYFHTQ

As for `COC(=O)c1sccc1S(N)(=O)=O`, the Potency result in assay [1], in assay [2], in [3], in [4], in assay [5] and in [6] was “inactive” each time. Besides, the Potency result in assay [7], in assay [8], in [9], in assay [10], in [11] and in assay [12] was “inactive” in each case. The Potency result in assay [13] and in [14] was “inactive” throughout.

For the compound `O=C(O)c1cc(Cl)cc(Cl)c1O`, the Potency entry in [2], in assay [3], in assay [15], in assay [16], in assay [17] and in assay [4] was “inactive” throughout. Besides, the Potency entry in assay [5], in assay [6], in [7], in [8], in [9] and in [10] was “inactive” throughout. In addition, the Potency entry in assay [18], in assay [13], in assay [14] and in [19] was “inactive” throughout.

In the case of `O=C1c2ccccc2C(=O)c2c(O)ccc(O)c21`, the Potency result in assay [1], in assay [3], in assay [4], in assay [5], in [7] and in assay [10] was “inactive” each time. The Potency entry in [12], in assay [13], in [14] and in [19] was “inactive” in each case. The Potency in assay [15] is 24.5 µM (active); in assay [6], 30.9 µM (active); in assay [8] it was 21.9 µM (active).

With `CO[C@@H]1[C@@H](OC)[C@H](C)[C@@](O)(CC(=O)O)O[C@H]1[C@H](C)[C@H]1O[C@@]2(CC[C@@](C)([C@H]3CC[C@@](C)([C@@H]4O[C@@H]([C@H]5O[C@](C)(O)[C@H](C)C[C@@H]5C)C[C@@H]4OC4C[C@H](OC)[C@@H](OC)[C@H](C)O4)O3)O2)C[C@H](O)[C@H]1C` (some centres not stated), the Potency entry in [1], in [16], in assay [6], in [7], in assay [20] and in assay [13] was “inactive” each time. The Potency in [15] is 9.52 µM (active); in assay [4], 3.38 µM (active); in assay [5] it was 8.49 µM (active); in assay [9], 3.35 µM (active); in assay [10], 1.68 µM (active); in assay [11], 11.9 µM (active). The Potency is 4.22 µM (active) in assay [14] and 3.76 µM (active) in assay [19].

As to `O=C(O)CCC(=O)OC[C@@H](NC(=O)C(Cl)Cl)[C@H](O)c1ccc([N+](=O)[O-])cc1`, the Potency entry in [1], in [17], in assay [4], in assay [5], in assay [7] and in assay [9] was “inactive” throughout. Also, the Potency result in [10], in assay [12], in assay [13], in assay [14] and in assay [19] was “inactive” each time. In addition, the Potency in assay [3] is 19 µM (active); in [15], 12 µM (active); in [16], 21.3 µM (active); in assay [8], 21.3 µM (active).

For the compound `CCC(CO)(CO)[N+](=O)[O-]`, the Potency entry in [1], in assay [2], in assay [3], in assay [16], in assay [17] and in [4] was “inactive” each time. Also, the Potency result in [5], in assay [6], in [7], in assay [8], in [9] and in assay [10] was “inactive” each time. Moreover, the Potency result in assay [11], in assay [12], in assay [13], in assay [14] and in assay [19] was “inactive” in each case.

`O=NN(CCCl)C(=O)NCCCl`: the Potency entry in assay [1], in [2], in [16], in [17], in assay [4] and in assay [5] was “inactive” each time. Moreover, the Potency entry in assay [6], in [7], in assay [9], in assay [10], in assay [18] and in assay [20] was “inactive” in each case. Further, the Potency entry in assay [12], in assay [14] and in assay [19] was “inactive” in each case. In addition, the Potency in assay [3] and in assay [8] was 5.35 µM (active) each time.

Consider `CC(=O)OCCC1CCCCC1`, for which the Potency result in [1], in assay [2], in assay [3], in assay [16], in assay [17] and in assay [4] was “inactive” in each case. Besides, the Potency entry in assay [5], in assay [6], in [7], in assay [8], in assay [9] and in assay [10] was “inactive” throughout. Further, the Potency result in [11], in [12], in assay [14] and in assay [19] was “inactive” in each case.
